# Results as given in the supplement of paper PMC3334620.
# In all, about 33,000 sequences were measured (“E-score (-0.5 to 0.5)”: median about -0.032, highest 2% from about 0.36 on). This is one part of a sample in which the highest values are shown more often than they occur.
# Biological target: T1, Sko1 (UniProt Q02100)
# T1 sequence: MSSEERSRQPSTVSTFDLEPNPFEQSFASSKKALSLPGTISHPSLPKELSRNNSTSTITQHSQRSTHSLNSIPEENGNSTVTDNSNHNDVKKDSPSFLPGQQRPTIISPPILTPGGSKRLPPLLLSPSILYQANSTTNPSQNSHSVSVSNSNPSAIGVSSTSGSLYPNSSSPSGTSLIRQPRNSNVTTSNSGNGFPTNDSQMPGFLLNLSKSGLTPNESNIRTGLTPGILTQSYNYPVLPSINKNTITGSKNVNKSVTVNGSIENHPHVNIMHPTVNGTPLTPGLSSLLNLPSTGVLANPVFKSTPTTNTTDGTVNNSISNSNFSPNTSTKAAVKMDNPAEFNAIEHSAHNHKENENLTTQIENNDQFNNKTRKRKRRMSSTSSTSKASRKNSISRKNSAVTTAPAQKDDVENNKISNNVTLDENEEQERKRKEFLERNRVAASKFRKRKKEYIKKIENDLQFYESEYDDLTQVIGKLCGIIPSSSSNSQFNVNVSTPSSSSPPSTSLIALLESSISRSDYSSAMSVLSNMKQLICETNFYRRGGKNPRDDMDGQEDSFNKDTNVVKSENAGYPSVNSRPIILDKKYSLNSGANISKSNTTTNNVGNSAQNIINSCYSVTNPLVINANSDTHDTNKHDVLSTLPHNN
# Experiment: PBM E-score (8-mer binding enrichment) (E-score (-0.5 to 0.5)); higher = stronger / more preferred TF binding
# Conditions: protein concentration: 200 nM; construct: GST-full length
# Method in brief: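 Detection of bound protein used fluorescent anti-GST, with scans normalised by masliner. The proteins were GST-tagged yeast transcription factors applied at about 100-200 nM to universal all-10-mer Agilent arrays made double-stranded by primer extension. Each ungapped eight-base word, pooled with its reverse complement, was scored with an E-score from the Universal PBM Analysis Suite.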
row,Sequence,PBM E-score
1,CCAGTACG,0.215
2,ATTTAGTG,0.0842
3,GACCTTAC,0.0378
4,CCGTGACC,-0.28
5,GTACATTA,0.295
6,AATACGGG,-0.111
7,CACGTCGG,0.183
8,CCGCGGGA,-0.201
9,ATTGACGC,0.319
10,CTGGGCTA,-0.317
11,CAACGTAC,0.326
12,GGGACATA,-0.139
13,CTGCCCGC,-0.0733
14,GCAATGAC,0.374
15,AACTAACA,0.124
16,ACTGACGC,0.334
17,ACTAGACT,-0.176
18,AGCTGTGG,-0.296
19,GTTTTCTA,0.201
20,GACCAACA,0.17
21,ACATATGT,0.29
22,ACGACGTC,0.367
23,CGACGTAG,0.368
24,CGGACGTC,0.292
25,ACACGAAT,0.233
26,GTATGTCA,0.398

row,Sequence,PBM E-score
1,ATTGGAGA,0.0978
2,ACACGTAA,0.472
3,ACTTAGTC,-0.15
4,ACGTACGG,0.38
5,ACGGTTCA,-0.126
6,CCCACGTC,0.402
7,GCACGTAC,0.34
8,TCCTTGCA,-0.292
9,CACTTCCA,0.109
10,ATTACCTG,0.067
11,AGATCGAA,0.0696
12,AAGCAAGA,0.0771
13,ACGGTAGG,-0.189
14,ACTCTTGG,-0.179
15,ACCGTAAC,-0.135
16,GGTAAGAC,-0.0543
17,CAATGACC,0.0293
18,GTCTGCAC,-0.118
19,CCACGTTA,0.289
20,AATACGTG,0.458
21,ATCGTCAA,0.287
22,AGTCACCC,-0.145
23,GTTGACGA,0.212
24,CTTTCGTA,0.339
25,CTTCGTTA,0.161
26,ATCATACC,0.171

row,Sequence,PBM E-score
1,CAATGATG,0.381
2,CGTGCGTA,0.382
3,ACGATGAC,0.336
4,AGGTGCTA,-0.0841
5,ATACGAAG,0.223
6,AGTCACGC,0.167
7,CTACGCAA,0.414
8,CGAACGTA,0.361
9,AGGCAATG,0.00123
10,ACACGTGT,0.407
11,CTCGCAAG,0.0771
12,GAAATTAC,0.323
13,ACGTAGAG,0.387
14,GTTCGTCA,0.367
15,GGGCCAGA,-0.278
16,GCTTAGCC,-0.313
17,GACCTGGC,-0.297
18,ATTACTCG,0.204
19,CGACGCCA,0.174
20,TCCCGACA,-0.139
21,CATGCGTC,0.161
22,AACTCAGG,-0.0444
23,CCGTAACC,-0.0904
24,ACGTCAAC,0.469
25,GTTACGTA,0.483
26,AAGTCGAC,0.0592

row,Sequence,PBM E-score
1,CTACGCAG,0.274
2,GCAACCGA,-0.129
3,AACGTTAA,0.243
4,AGAAACAT,0.152
5,ATGGCGTG,0.336
6,ATCTGGGA,-0.147
7,CGCGTCAA,0.34
8,CGCAAGCA,0.0501
9,GCTAGCCC,-0.26
10,GGTCGTGA,0.0516
11,AAGCGGGT,-0.268
12,ATCGAAGG,0.0197
13,GCGTACAA,0.146
14,CGTCACGA,0.443
15,CTGATGTC,0.173
16,ACGTGGAT,0.398
17,GTTCTTTA,0.175
18,AGATTTCG,0.114
19,AGTGCGTG,0.152
20,AAGGATCC,-0.254
21,CGTAATCA,0.452
22,CCTGCGAA,-0.0899
23,ACACTCCT,-0.189
24,ATGACGCC,0.449
25,CCTCATGC,-0.142
